Rows were chosen to be rich in hits. Some 6.5% of all compounds tested hit in one or more screens of this group.
HT1080-NT tox: qHTS for induction of synthetic lethality in tumor cells producing 2HG: qHTS for the HT-1080-NT fibrosarcoma cell line; Potency, µM (top dose mostly 46.1 µM), inactives show top-dose activity, negative = less viability, usual class: cytotoxic; HT-1080-NT fibrosarcoma viability, CellTiter-Glo ATP luminescence, 48 h; hit rate 1.6% among 360,000;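 also: NT is the 2HG producing partner of a matched IDH1 knockdown line; potency is read from the fitted curve at half-maximal effect; 0% = DMSO-treated cells and -100% = media-only wells without cells; nearly all actives have a fitted effect of over 55% in size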
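Toxicity toward the 2HG-producing NT line was scored as %Activity, normalised to DMSO and no-cell wells, from CellTiter-Glo luminescence after 48 hours' treatment.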
HepG2 tox: qHTS for Inhibitors of TGF-b: Cytotox Counterscreen | hit rate 0.76% among 410,000 | AID 588856, 2011 | HepG2 CAGA-GFP viability, ATP luminescence, 18 h | Potency, µM (highest dose often 46.1 µM), for inactives: at the highest dose activity change, negative = cytotoxicity, hits mostly cytotoxic; also: potency is read from the fitted curve at half-maximal effect
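HepG2 CAGA-GFP cells (1000/well, DMEM with 1% FBS) received compound, then TGF-beta at 500 pg/mL final, and were incubated 18 hours at 37 degrees C. Viability was read by CellTiter-Glo luminescence. Media-only wells were set as complete cell-killing and DMSO as no toxicity.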
IL-1B inflam inh: qHTS for Inhibitors of Inflammasome Signaling: IL-1-beta AlphaLISA Primary Screen; hit rate 4.7% among 360,000; THP-1 LPS/ATP IL-1B secretion, AlphaLISA, 16 h; stronger effect = lower value; activity change, % at 57.5 µM; in the data active = activity change below about -50%; inconclusive = mostly about -30% to -49%; also: % is scaled to controls: 0 for no effect and ±100 for the full control effect
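Secreted IL-1B measured by AlphaLISA bead assay after 16 h compound exposure of THP-1 cells; compounds (final up to 57.5 uM) added 1 h before LPS (250 ng/mL) and ATP (1.25 mM) stimulation; lower signal means less secretion.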
TGFb SMAD3 inh: qHTS for Inhibitors of TGF-b | HepG2 CAGA-GFP TGF-b/SMAD3 reporter, GFP fluorescence, 18 h; TGF-beta stimulated, 500 pg/mL final | hit rate 1.2% among 410,000 | Potency, µM (highest dose often 46.1 µM), for the others: at the highest dose activity, negative = inhibition, actives largely listed as inhibitors | AID 588855, 2011; also: potency is read from the fitted curve at half-maximal effect; % is scaled to controls: 0 for no effect and ±100 for the full control effect; nearly all actives have a fitted effect of over 65% in size
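HEPG2 CAGA-GFP reporter cells (1000/well, DMEM with 1% FBS) received compounds, then recombinant TGF-beta at 500 pg/mL final for 18 hours at 37 degrees C. Per-cell GFP summed per well was normalised to unstimulated and stimulated DMSO controls before curve fitting.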
HT1080 IDH1KD tx: qHTS for induction of synthetic lethality in tumor cells producing 2HG: qHTS for the HT-1080-IDH1KD cell line; HT-1080 IDH1 knockdown viability, ATP luminescence, 48 h; Potency, µM (series often up to 46.1 µM), for the others: at the top dose activity, negative = toxicity, actives largely listed as cytotoxic; hit rate 2% among 360,000;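 also: potency is read from the fitted curve at half-maximal effect; 0% = DMSO wells and -100% = cell-free medium wells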
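Knockdown cells (IDH1KD HT-1080) received compounds 2 h after plating at 750 cells/well and were kept 48 h at 37 °C in 5% FBS RPMI. A CellTiter-Glo luminescence read gave % activity for curve fitting.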
Giardia kill: Small Molecules that selectively kill Giardia lamblia: qHTS | Giardia lamblia trophozoite viability | activity change, % at 7.66 µM, hits read low | hit rate 0.15% among 340,000; in the data active = activity change below about -80%; inconclusive = between about -30% and that limit;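 also: parasites exposed to compound for two days anaerobically before the ATP read; % is scaled to controls: 0 for no effect and ±100 for the full control effect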
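Trophozoites 100 cells/well + cpd; 48 hrs, 37 deg C, anaerobic. ATPLite 1-Step added, 15-30 min RT, luminescence read (ATP-based viability).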
* = called active by the depositor. Unless noted, calls follow the shape of the dose curve; as a rule, active = well fitted curve in the direction sought with a large enough effect; inconclusive = small, poorly fitted or top-dose-only effect, or another doubt; inactive = no such curve, though single readings can be large; an effect the other way counts as inactive or inconclusive.

How did Cc1cc(=O)n2nc(N3CCC(C(=O)NCC(C)c4ccccc4)CC3)sc2n1 (stereo not drawn) do in these assays?
HT1080-NT tox: -26%; HepG2 tox: -4%; IL-1B inflam inh: 26; TGFb SMAD3 inh: 1%; HT1080 IDH1KD tx: -11%; Giardia kill: -1

Results for CCCCn1c(/N=C/c2ccccc2NS(=O)(=O)c2ccc(C)cc2)nc2ccccc21 ?
HT1080-NT tox: -19%; HepG2 tox: -4%; IL-1B inflam inh: -7; TGFb SMAD3 inh: 16µM*; HT1080 IDH1KD tx: -24%; Giardia kill: 3

How did CSc1ccc(C2NC(=O)c3ccccc3N2)cc1 (stereo not drawn) do in these assays?
HT1080-NT tox: 18µM*; HepG2 tox: 2%; IL-1B inflam inh: 35; TGFb SMAD3 inh: -9%; HT1080 IDH1KD tx: 9.2µM*; Giardia kill: -11

What do the screens show for `COc1ccc(OCc2cc(/C=N\NC(=O)c3ccccc3)ccc2OC)cc1`?
HT1080-NT tox: 6.5µM*; HepG2 tox: 4%; IL-1B inflam inh: 42; TGFb SMAD3 inh: -26%; HT1080 IDH1KD tx: 9.2µM*; Giardia kill: 1

What do the screens show for `Cc1c(C(=O)N2CCOCC2)[nH]c2c1C(=O)CC(c1ccccc1Cl)C2` (stereo not drawn)?
HT1080-NT tox: 5µM*; HepG2 tox: -35%; IL-1B inflam inh: -17; TGFb SMAD3 inh: -17%; HT1080 IDH1KD tx: 4µM*; Giardia kill: 5

How did Nc1ccccc1SC(CC(=O)c1ccccc1)c1cccc([N+](=O)[O-])c1 (stereo not drawn) do in these assays?
HT1080-NT tox: inconclusive; HepG2 tox: -114%; IL-1B inflam inh: -104*; TGFb SMAD3 inh: inconclusive; HT1080 IDH1KD tx: inconclusive

How did C/C(=N\NC(=O)C1CC1)c1ccc(C(C)(C)C)cc1 do in these assays?
HT1080-NT tox: 3%; HepG2 tox: -1%; IL-1B inflam inh: 20; TGFb SMAD3 inh: -9%; HT1080 IDH1KD tx: -1%; Giardia kill: 19

What do the screens show for `COc1ccc(C2(c3ccc(OC)cc3)NC(=O)N(CC(=O)N(C)c3ccccc3)C2=O)cc1`?
HT1080-NT tox: -4%; HepG2 tox: -2%; IL-1B inflam inh: inconclusive; TGFb SMAD3 inh: -18%; HT1080 IDH1KD tx: -25%; Giardia kill: -20

How did Cc1cc(S(=O)(=O)Nc2ccc(C(=O)NCCCN3CCOCC3)cc2)ccc1F do in these assays?
HT1080-NT tox: 4%; HepG2 tox: 9%; IL-1B inflam inh: 5; TGFb SMAD3 inh: -3%; HT1080 IDH1KD tx: 14%; Giardia kill: 7

How did Nc1nc(=O)n(C2CC(O)C(CO)O2)cc1F (stereo not drawn) do in these assays?
HT1080-NT tox: -20%; HepG2 tox: 3%; IL-1B inflam inh: 18; TGFb SMAD3 inh: 1%; HT1080 IDH1KD tx: 5.2µM*; Giardia kill: -7

Results for C/C(N)=C(/C#N)C(=O)COC(=O)c1cc(C)n(-c2ccc(F)cc2)c1C ?
HT1080-NT tox: inconclusive; HepG2 tox: -14%; IL-1B inflam inh: -3; TGFb SMAD3 inh: 0%; HT1080 IDH1KD tx: inconclusive; Giardia kill: 20

Results for COc1ccccc1Cc1c(-c2ccc(C)cc2)nc2ccc(Cl)cn12 ?
HT1080-NT tox: -20%; HepG2 tox: 0%; IL-1B inflam inh: -102*; TGFb SMAD3 inh: -47%; HT1080 IDH1KD tx: -18%

How did CC(C)CC1NC(=O)c2cc3ccccc3cc2-n2c1nc1ccc(Cl)cc1c2=O (stereo not drawn) do in these assays?
HT1080-NT tox: 6%; HepG2 tox: -4%; IL-1B inflam inh: 30; TGFb SMAD3 inh: 22%; HT1080 IDH1KD tx: 3%

What do the screens show for `CC(C)(C)OC(=O)NCCCCCNC(=O)c1[nH]cnc1C(=O)N[C@@H](Cc1ccccc1)C(=O)OC(C)(C)C`?
HT1080-NT tox: -2%; HepG2 tox: -51%; IL-1B inflam inh: -19; TGFb SMAD3 inh: inconclusive; HT1080 IDH1KD tx: -9%; Giardia kill: -22

Results for CC(C)OCCCNC(=O)c1cccc2c1C(=O)c1ccc(Cl)cc1S2(=O)=O ?
HT1080-NT tox: 24%; HepG2 tox: 2%; IL-1B inflam inh: -77*; TGFb SMAD3 inh: -32%; HT1080 IDH1KD tx: 9%; Giardia kill: inconclusive

Results for COc1ccc(NC(=O)C2=Cc3ccccc3OC2)cc1 ?
HT1080-NT tox: -13%; HepG2 tox: -24%; IL-1B inflam inh: -51*; TGFb SMAD3 inh: 14%; HT1080 IDH1KD tx: 26%; Giardia kill: 0

What do the screens show for `CCN1C(=O)CC(N2CCN(c3ccc(OC)cc3)CC2)C1=O` (stereo not drawn)?
HT1080-NT tox: 4%; HepG2 tox: 0%; IL-1B inflam inh: 5; TGFb SMAD3 inh: -2%; HT1080 IDH1KD tx: 12%; Giardia kill: 8

How did CC(C)Sc1ncc(Cl)c(C(=O)Nc2ccc(S(=O)(=O)N(C)c3ccccc3)cc2)n1 do in these assays?
HepG2 tox: -35%; TGFb SMAD3 inh: -21%

What do the screens show for `O=C1/C(=C\c2ccc(Cl)cc2)CCC1CNc1ccc(Cl)cc1` (stereo not drawn)?
HT1080-NT tox: -4%; HepG2 tox: -14%; IL-1B inflam inh: -57*; TGFb SMAD3 inh: 0%; HT1080 IDH1KD tx: inconclusive; Giardia kill: 8

How did CC(=O)/C=C\c1cn(-c2ncc(C(F)(F)F)cc2Cl)c2ccccc12 do in these assays?
HT1080-NT tox: -29%; HepG2 tox: -7%; IL-1B inflam inh: -81*; TGFb SMAD3 inh: -5%; HT1080 IDH1KD tx: inconclusive; Giardia kill: -2

What do the screens show for `Cc1ccc(NC(=O)N2CCC(C(=O)Nc3ccc(C)cc3C)CC2)cc1`?
HT1080-NT tox: 7%; HepG2 tox: -8%; IL-1B inflam inh: 11; TGFb SMAD3 inh: -8%; HT1080 IDH1KD tx: 5%; Giardia kill: 12

How did O=C(O)Cc1sc(Nc2cccc3ccccc23)nc1-c1ccc(Cl)cc1 do in these assays?
HT1080-NT tox: 12µM*; HepG2 tox: 0%; IL-1B inflam inh: 22; TGFb SMAD3 inh: -7%; HT1080 IDH1KD tx: -20%; Giardia kill: -10

How did CCN1C(=O)C(CC(=O)Nc2ccc(F)cc2)N(Cc2ccco2)C1=S (stereo not drawn) do in these assays?
HT1080-NT tox: -24%; HepG2 tox: -20%; IL-1B inflam inh: -4; TGFb SMAD3 inh: -6%; HT1080 IDH1KD tx: -21%; Giardia kill: -1

How did O=C(CN1CCN(S(=O)(=O)c2ccc(Cl)cc2)CC1)Nc1ccc(F)cc1F do in these assays?
HT1080-NT tox: 11%; HepG2 tox: 5%; IL-1B inflam inh: -4; TGFb SMAD3 inh: 0%; HT1080 IDH1KD tx: 8%; Giardia kill: 5

What do the screens show for `COC(=O)c1ccc(/C=C/C(=O)c2cccc(OC)c2)cc1`?
HT1080-NT tox: inconclusive; HepG2 tox: -61%; IL-1B inflam inh: -101*; TGFb SMAD3 inh: inconclusive; HT1080 IDH1KD tx: 23µM*; Giardia kill: -3
